Source: PubChem BioAssay (NCI)
Compounds without any hit were thinned out: in the full panel of roughly 83,000, 20% have a hit.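 How to read the values: 0–100, growth inhibition (40 = 60% inhibited); 0, no net growth; -100 to 0, cell death (-40 = 40% of starting cells died; -100 = all dead).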 Activity calls are given as the source filed them. Rule for the calls: active = growth percent below 10; inactive = the rest.

Experiments:
Assay in all cases: NCI-60 one-dose screen, 48 h (100 = growth as untreated, 0 = no growth, -100 = all killed)
Conditions in all cases: 10 µM unless noted
NCI-H23 lung = system: NCI-H23 lung
NCI-H226 lung = system: NCI-H226 lung
HOP-62 NSCLC = system: HOP-62 NSCLC
NCI-H460 lung = system: NCI-H460 lung
HOP-92 NSCLC = system: HOP-92 NSCLC
NCI-H522 lung = system: NCI-H522 lung
A549/ATCC NSCLC = system: A549/ATCC NSCLC
786-0 renal = system: 786-0 renal
COLO 205 colon = system: COLO 205 colon

Measured: growth

O=S1(=O)OC(c2cc(Cl)c(O)c(Br)c2)(c2cc(Cl)c(O)c(Br)c2)c2ccccc21
inactive: NCI-H23 lung 103% | NCI-H226 lung 104% | HOP-62 NSCLC 99% | NCI-H460 lung 105% | HOP-92 NSCLC 68.5% | NCI-H522 lung 70.8% | A549/ATCC NSCLC 94.1% | 786-0 renal 106% | COLO 205 colon 115%

Cc1sc2c(c1C)c(=O)nc1c(-c3nc4ccccc4s3)n[nH]n12
inactive: NCI-H23 lung 88.7% | NCI-H226 lung 87.4% | HOP-62 NSCLC 90.1% | NCI-H460 lung 96.7% | HOP-92 NSCLC 88.7% | NCI-H522 lung 90.8% | A549/ATCC NSCLC 97.2% | 786-0 renal 105% | COLO 205 colon 103%

COC(=O)C1CCc2sc3ncnc(Nc4cn[nH]c4C(=O)Nc4ccc(CN5CCN(C)CC5)cc4)c3c21 (stereo unspecified)
inactive: NCI-H226 lung 14.9%
active: NCI-H23 lung -9.63% | HOP-62 NSCLC 0.169% | NCI-H460 lung -59% | HOP-92 NSCLC -29.2% | NCI-H522 lung -1.37% | A549/ATCC NSCLC 4.85% | 786-0 renal -4.45% | COLO 205 colon -70.8%

COc1ccc2c(OCc3nnc4ccc(-c5ccccc5)nn34)ccnc2c1
inactive: NCI-H23 lung 70.2% [2.5 µM] | NCI-H226 lung 84.7% [2.5 µM] | HOP-62 NSCLC 77.5% [2.5 µM] | NCI-H460 lung 110% [2.5 µM] | HOP-92 NSCLC 98.7% [2.5 µM] | NCI-H522 lung 85.8% [2.5 µM] | A549/ATCC NSCLC 94.1% [2.5 µM] | 786-0 renal 93.7% [2.5 µM] | COLO 205 colon 95.3% [2.5 µM]

CCN(CC)CCCC(C)Nc1cc(-c2ccc(C(F)(F)F)cc2)c(C#N)c2nc3ccccc3n12 (stereo unspecified)
active: NCI-H226 lung -39.6% | HOP-62 NSCLC 6.94% | NCI-H460 lung -18.8% | 786-0 renal -83.3% | COLO 205 colon -44.6%
inactive: NCI-H23 lung 18.6% | HOP-92 NSCLC 68.8% | NCI-H522 lung 13.1% | A549/ATCC NSCLC 17.1%

COc1ccc2c(CCC(c3ccccc3)c3ccccc3)c3[n+](cc2c1OC)CCc1cc2c(cc1-3)OCO2
inactive: NCI-H226 lung 24.7% | A549/ATCC NSCLC 15.7% | 786-0 renal 14.8%
active: NCI-H23 lung 0.765% | HOP-62 NSCLC 9.37% | NCI-H460 lung -3.4% | HOP-92 NSCLC -9.89% | NCI-H522 lung -0.122% | COLO 205 colon -58.8%

CC(=O)Oc1ccccc1C(=O)N=C1[Se]CCN1C(=O)c1ccccc1OC(C)=O
active: NCI-H23 lung 0.294% | NCI-H226 lung -48.4% | HOP-62 NSCLC -48.1% | NCI-H460 lung -7.43% | HOP-92 NSCLC -72.4% | NCI-H522 lung -6.48% | A549/ATCC NSCLC -52.6% | 786-0 renal -95.8% | COLO 205 colon -26.9%

CNC(=O)c1cnc(C)nc1-c1cc(C(C)(C)C)c(O)c(C(C)(C)C)c1
inactive: NCI-H23 lung 103% | NCI-H226 lung 98.2% | HOP-62 NSCLC 99.9% | NCI-H460 lung 108% | HOP-92 NSCLC 74% | NCI-H522 lung 83.2% | A549/ATCC NSCLC 95.9% | 786-0 renal 88.9% | COLO 205 colon 105%

COc1cc(Nc2ncc(F)c(Nc3ccc4c(n3)NC(=O)C(C)(C)O4)n2)cc(OC)c1OC
inactive: NCI-H23 lung 52.1% | NCI-H226 lung 12.2% | HOP-62 NSCLC 27.3% | NCI-H460 lung 65% | A549/ATCC NSCLC 26.8% | 786-0 renal 29% | COLO 205 colon 18.9%
active: HOP-92 NSCLC 2.19% | NCI-H522 lung 6.57%

CCN1CCN(c2nc(C)cc(N(CCNc3ccnc4cc(Cl)ccc34)Cc3ccc4c(c3)OCO4)n2)CC1
inactive: NCI-H23 lung 67.5% | NCI-H226 lung 75.3% | NCI-H460 lung 18.1% | A549/ATCC NSCLC 20.4%
active: HOP-62 NSCLC -19.8% | HOP-92 NSCLC -4.69% | NCI-H522 lung -0.151% | 786-0 renal -24.5% | COLO 205 colon -75.8%

C=CCCCOC1[C@H](OCc2ccccc2)C(OCc2ccccc2)C(OC)O[C@@H]1CNC(=O)c1cccc(I)c1 (stereo partly specified)
active: NCI-H460 lung -7.83%
inactive: NCI-H23 lung 44.2% | NCI-H226 lung 66.5% | HOP-62 NSCLC 77.7% | HOP-92 NSCLC 67.2% | NCI-H522 lung 42.1% | A549/ATCC NSCLC 27.2% | 786-0 renal 39.5% | COLO 205 colon 36.9%

O=C1NC(=O)[C@@H](c2cn3c4c(cccc24)CCC3)[C@@H]1c1c[nH]c2ccccc12
active: HOP-62 NSCLC 5.24% | NCI-H460 lung 5.41% | NCI-H522 lung -0.0655% | A549/ATCC NSCLC 6.25% | COLO 205 colon -57.3%
inactive: NCI-H23 lung 32.5% | NCI-H226 lung 57% | HOP-92 NSCLC 31% | 786-0 renal 21.5%

Nc1c2c(c(O)c3c1=C(CO)C=N3)=NCCS2
active: NCI-H23 lung -43.9% | NCI-H226 lung -85.9% | HOP-62 NSCLC -79.3% | NCI-H460 lung -60.5% | HOP-92 NSCLC -71.2% | NCI-H522 lung -46.4% | A549/ATCC NSCLC -72% | 786-0 renal -82.6% | COLO 205 colon -72.8%

C=C1CC[C@@H]2[C@](C)(COC(C)=O)[C@H](OC(C)=O)CC[C@@]2(C)[C@@H]1C/C=C1/C(=O)OC[C@H]1OC(C)=O
active: NCI-H522 lung -41.6% | 786-0 renal -10.9%
inactive: NCI-H23 lung 80.9% | NCI-H226 lung 23.6% | HOP-62 NSCLC 75.7% | NCI-H460 lung 98% | HOP-92 NSCLC 71.9% | A549/ATCC NSCLC 85.8% | COLO 205 colon 22%

O=S1(=O)OC(c2ccc(O)c(Cl)c2)(c2ccc(O)c(Cl)c2)c2ccccc21
inactive: NCI-H23 lung 97.8% | NCI-H226 lung 93.9% | HOP-62 NSCLC 99.5% | NCI-H460 lung 101% | NCI-H522 lung 93.4% | A549/ATCC NSCLC 99.1% | 786-0 renal 110% | COLO 205 colon 103%

Nc1ncnc2c1c(-c1cccc(OCc3ccccc3)c1)cn2C1CC(CN2CCC2)C1 (stereo unspecified)
inactive: NCI-H23 lung 33.6% | NCI-H226 lung 40.1% | NCI-H460 lung 21.9%
active: HOP-62 NSCLC -29.5% | NCI-H522 lung -23.6% | A549/ATCC NSCLC 4.8% | 786-0 renal -70.4% | COLO 205 colon -66.7%

CN1CCN(c2ccc(C(=O)Nc3n[nH]c4ccc(Cc5cc(F)cc(F)c5)cc34)c(NC3CCOCC3)c2)CC1
inactive: NCI-H23 lung 11%
active: NCI-H226 lung -5.76% | HOP-62 NSCLC -34.8% | NCI-H460 lung -80.3% | HOP-92 NSCLC -68.6% | NCI-H522 lung -70.6% | A549/ATCC NSCLC -51.7% | 786-0 renal -95.1% | COLO 205 colon -73.6%
